High-throughput results (PubChem)
CHO-K1 Ca PAM: nonselective calcium activators in parental CHO-K1 cells, primary screen, counter-screen for M1 PAM project, cell-based, Fluo-8 calcium fluorescence, full deck, 1536-well | 360,000 tested, 0.02% active | activation, % at 3 µM | ATP EC20; 0% at ATP EC20, 100% at ATP max | AID 602247, 2012;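 active means activation above the run cutoff, the mean activation of all test compounds plus 3 SD, cut at about 40% in these data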;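 further: peak over basal fluorescence ratio in a 140 s read after ATP addition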
CHRM1 antagonist: human M1 muscarinic receptor antagonists, primary screen, CHO-K1 cells, Fluo-8 calcium fluorescence, 1536-well; Muscarinic acetylcholine receptor M1 (Homo sapiens), P11229; CHO-K1 hM1, ACh EC80 antagonist; inhibition, % at 3 µM; 360,000 tested, 1.3% active; AID 588852, 2011;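 active means percent inhibition above its own plate's cutoff, namely the mean of that plate's compound wells plus 3 SD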;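 further: peak over basal fluorescence ratio during 140 s after agonist addition; 0% = ACh EC80 plus DMSO and 100% = DMSO alone without agonist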
Target sequence (P11229 whole entry, looked up): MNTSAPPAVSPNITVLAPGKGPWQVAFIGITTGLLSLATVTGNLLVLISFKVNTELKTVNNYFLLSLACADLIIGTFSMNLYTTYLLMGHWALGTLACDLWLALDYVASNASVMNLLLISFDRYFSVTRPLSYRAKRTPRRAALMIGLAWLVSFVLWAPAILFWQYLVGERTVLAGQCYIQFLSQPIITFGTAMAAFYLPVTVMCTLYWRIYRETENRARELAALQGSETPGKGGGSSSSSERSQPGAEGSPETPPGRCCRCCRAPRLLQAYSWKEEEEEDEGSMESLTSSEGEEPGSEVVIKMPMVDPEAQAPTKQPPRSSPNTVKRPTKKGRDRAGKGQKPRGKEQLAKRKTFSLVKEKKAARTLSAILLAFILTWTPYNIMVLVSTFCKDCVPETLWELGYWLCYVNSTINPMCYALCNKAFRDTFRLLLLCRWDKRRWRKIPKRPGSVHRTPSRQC
CHRM1 PAM: human M1 muscarinic receptor positive allosteric modulators, primary screen, CHO-K1 cells, Fluo-8 calcium fluorescence, 1536-well. Muscarinic acetylcholine receptor M1 (Homo sapiens), P11229. CHO-K1 hM1, ACh EC20; 0% = ACh EC20, 100% = maximal ACh. activation, % at 3 µM. 360,000 tested, 0.088% active; in the data active means activation above about 19%, passing the limit was not always enough
CHO-K1 Ca ag: counter-screen for M1 agonists: effect in parental CHO-K1 cells. Fluo-8 calcium fluorescence; scaled to maximal ATP response, vehicle zero. activation, % at 3 µM. 360,000 tested, 0.48% active; in the data active means activation above about 15%;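 further: untransfected CHO-K1 host cells lacking M1 receptor as counterscreen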
CHRM1 agonist: human M1 muscarinic receptor agonists, primary screen, Fluo-8 calcium fluorescence, CHO-K1 cells, HTS | CHO-K1 hM1, agonist mode; 0% DMSO, 100% acetylcholine EC100 | 360,000 tested, 0.33% active | Muscarinic acetylcholine receptor M1 (Homo sapiens), P11229 | activation, % at 3 µM;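 active means activation above the run's mean compound activation plus 3 SD, cut at about 16% in these data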;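 further: peak over basal fluorescence ratio within a 140 s kinetic read after compound addition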
CHO-K1 Ca antag: counter-screen for M1 antagonists: effect in parental CHO-K1 cells. ATP-induced calcium, Fluo-8 fluorescence. inhibition, % at 3 µM. 360,000 tested, 0.6% active. AID 602250;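 active means inhibition above a per-plate cutoff, the plate's mean sample inhibition plus 3 SD, cut at about 24% in these data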;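 further: 0% = DMSO plus EC80 ATP and 100% = DMSO alone without ATP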
Starred values were filed as active, the others as inactive. Compounds with a hit are over-represented: about 2.3% of the library has one in this group of screens.

SMILES | CHO-K1 Ca PAM | CHRM1 antagonist | CHRM1 PAM | CHO-K1 Ca ag | CHRM1 agonist | CHO-K1 Ca antag
CC(C)c1ccc(NC2CCCN(C(=O)CCn3cnnn3)C2)cc1 (configuration not stated) | 1 | -15 | 15 | 1 | -2 | -8
NC(=O)c1nsc(C(=O)N(c2ccccc2F)C(C(=O)NCc2ccccc2)c2ccc(O)cc2)c1N (configuration not stated) | -24 | 39* | -23 | 7 | 1 | 7
COc1cccc(-c2nc(CS(=O)(=O)CC(=O)NCCCN3CCN(C)CC3)c(C)o2)c1 | 10 | -5 | 3 | 0 | -5 | -14
CCC(Oc1ccccc1)C(=O)OCC(=O)Nc1sccc1C(N)=O (configuration not stated) | -19 | 25 | -12 | 17* | 6 | 6
CCn1ccnc1CN1CCc2c([nH]c3ccccc23)C1C(C)(C)C (configuration not stated) | 15 | 5 | -13 | 23* | -14 | 12
Cc1ccc(Cl)cc1NC(=O)C1C2CCC(O2)C1C(=O)O (configuration not stated) | 13 | -20 | 7 | 1 | -3 | -8
O=C1N(Cc2cccc(Cl)c2)C[C@@H]2C[C@@H](c3ccccn3)N3CCC[C@@]123 | 20 | -9 | -4 | 1 | -6 | -12
O=C(COc1ccc(Cl)cc1Cl)N/N=C/c1ccc(OC2OC(CO)C(O)C(O)C2O)cc1 (configuration not stated) | 7 | -7 | 4 | 2 | -1 | -5
COc1ccc2c(c1)C(c1ccc(Cl)cc1)NC(=O)C2 (configuration not stated) | 13 | -13 | 14 | 0 | -3 | -13
c1ccc(COc2ccc(OCCCN3CCCC3)cc2)cc1 | 26 | 46* | -21 | 3 | -10 | -12
O=C1NC(=S)S/C1=C\c1cc(Cl)cc(Cl)c1O | 0 | 36* | -13 | 37* | 40* | 14
CC(=O)c1cccc(NC(=S)NC(=O)c2ccc(C)cc2Cl)c1 | -8 | 1 | -4 | 1 | -6 | 8
O=C(CNC1CCN(Cc2ccccc2)CC1)Nc1ccc(S(=O)(=O)N2CCCCC2)cc1 | -11 | 44* | -24 | 1 | -7 | -6
O=S(=O)(c1ccccc1)N1CCN(Cc2c(O)ccc3ccccc23)CC1 | -6 | 21 | -12 | 4 | -3 | 5
O=C(C1CC(c2ccc(F)cc2)=NO1)N1CCN(c2ccccc2)CC1 (configuration not stated) | -7 | 47* | -9 | 0 | -3 | 12
COCCNC(=O)c1ccc(N2CC3CC(C2)c2cccc(=O)n2C3)c(NC(=O)c2c(F)cccc2F)c1 (configuration not stated) | 16 | 2 | 12 | 0 | 15 | -12
Cc1cc2nnc(SC(C)C#N)n2c2ccccc12 (configuration not stated) | 7 | -3 | 5 | 0 | -4 | -4
CCc1cc2c(N=Nc3c(O)[nH]c4ccccc34)ncnc2s1 | 16 | -7 | 3 | 0 | -8 | -4
COc1ccc(C(CNc2nc(-c3cccnc3)nc3ccccc23)N(C)C)cc1 (configuration not stated) | 4 | 33* | -31 | 3 | -11 | 4
O=C(NCCCN1CCOCC1)C(=O)N/N=C/c1c2ccccc2cc2ccccc12 | 3 | 65* | -24 | 0 | -11 | -1
O=C(NCCc1cn2ccccc2n1)c1cc(COc2ccc3ncccc3c2)on1 | -11 | 33 | -18 | 19* | 0 | 33*
COc1ccc(NC(=O)CN2CCN(c3nc(-c4ccc(F)cc4)cs3)CC2)c(OC)c1 | 53* | -7 | 8 | 0 | -5 | -26
COC(=O)c1ccc(Cn2c(O)c(N=O)c3ccccc32)o1 | 20 | -14 | 13 | 1 | 11 | -6
CCCC1(C(=O)OCC)NC(c2ccc(OC)cc2OC)C2C(=O)N(c3ccc4c(c3)OCCO4)C(=O)C21 (configuration not stated) | -4 | 1 | 1 | 1 | -1 | 46*
CCS(=O)(=O)c1ncc(Cl)c(C(=O)Nc2ccc(S(=O)(=O)N(C)c3ccccc3)cc2)n1 | -30 | 88* | -24 | 1 | -6 | 14
SMILES | CHO-K1 Ca PAM | CHRM1 antagonist | CHRM1 PAM | CHO-K1 Ca ag | CHRM1 agonist | CHO-K1 Ca antag
Cc1ccc(C(=O)Nc2cccc(C(F)(F)F)c2)cc1NC(=O)c1c[nH]c2cc(C(F)(F)F)ccc2c1=O | 22 | -3 | 4 | 1 | -4 | -14
CCN=C(NCC)SC1CC(=O)N(c2ccccc2)C1=O (configuration not stated) | -2 | 25* | -17 | 6 | 3 | 20
CC1(C(=O)O)CCC(C(=O)NNC(=O)c2ccccc2Cl)C1(C)C (configuration not stated) | -6 | 18 | -5 | 0 | -3 | 1
COc1ccc(NC2CCCN(C(=O)CCCn3cncn3)C2)cc1 (configuration not stated) | 4 | 2 | 2 | 18* | -1 | 11
Cn1nc(C(F)(F)F)c(C(=O)Nc2ccc(F)cc2F)c1Sc1cccc(Cl)c1 | 2 | 11 | -16 | 0 | -8 | -1
CCOC(=O)N1CCN(c2ncnc3c2[nH]c2ccc(F)cc23)CC1 | -6 | 28* | -15 | 9 | 3 | 19
Nc1ccn(C2OC(CO)C(O)C2F)c(=O)n1 (configuration not stated) | -5 | -2 | 0 | 1 | -2 | 5
COC(=O)C(CC(=O)c1ccc(C)cc1)n1nc(C)cc1C (configuration not stated) | 20 | 14 | -17 | 16* | -9 | 0
CCN(CC)S(=O)(=O)c1cccc(-c2nnc(SCCOc3ccc(Cl)cc3)o2)c1 | 18 | -20 | 2 | 0 | -2 | -8
CSc1nc2ccc(NC(=O)CS(=O)(=O)c3ccccc3)cc2s1 | 2 | -1 | 7 | 1 | -1 | 7
O=[N+]([O-])c1ccc(N2CCN(C(=S)NCc3ccc(Cl)cc3)CC2)cc1 | -9 | 37* | -10 | 9 | 0 | 22
O=c1oc2ccccc2c(Nc2cccc3ccccc23)c1[N+](=O)[O-] | -5 | 6 | 0 | 1 | 1 | 26*
CCOC(=O)C1(C)CCN1C(=O)c1ccc(C(=O)OC)cc1 (configuration not stated) | 7 | -12 | 14 | 0 | -1 | -6
COC(=O)c1c(C)[nH]c(C(=O)OC(C)C(=O)NC2CCCCC2C)c1C (configuration not stated) | -9 | -13 | 26* | 0 | 8 | -7
COc1ccc(NC(=O)N2CCc3ccccc3C2)c(OC)c1 | 3 | -20 | 14 | 2 | -1 | -3
CCN(CC)S(=O)(=O)c1cccc(NC(=O)CNc2cccc(S(=O)(=O)N3CCOCC3)c2)c1 | -16 | 33* | -8 | 8 | -2 | 11
CCN1C(Nc2ccccc2)=NC[C@@H]1CC(C)C | 16 | 9 | -4 | 1 | -11 | -16
